Measured values taken from article PMC7862700, “An all-to-all approach to the identification of sequence-specific readers for epigenetic DNA modifications on cytosine”.

Tests used:
Experiment in all cases: DAPPL (digital affinity profiling via proximity ligation, sequencing); 10 mM Tris-HCl pH 7.5, 50 mM NaCl, 1 mM DTT, 4% glycerol, room temperature, 30 min; GST-TFs on glutathione beads, 16-mer random dsDNA library, 0.1% formaldehyde crosslink after washing; high values mean tight binding
HSF1 = HSF1 (Homo sapiens, UniProt Q00613 1-529); settings: protein: recombinant; tags: N-terminal GST; chain copies: 3; dsDNA, one strand shown
Procedure, shortened: (§1)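 Binding signal is defined as a hexamer's read frequency for one factor over its frequency for the tag-only sample. To obtain reads, GST-fused human transcription factors were expressed in yeast, captured on glutathione beads, barcoded with DNA and pooled with that sample. Pools met 200 nmole of a 16-mer random double-stranded DNA library in Tris/NaCl/DTT/glycerol buffer for 30 min at room temperature before washing, 0.1% formaldehyde crosslinking, proximity ligation (BsaI/T4 ligase, 1 h, 37 °C), PCR and Illumina NextSeq500 sequencing.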

FLI1 = target: T1, FLI1 (Homo sapiens, UniProt Q01543 1-452); settings: protein: recombinant; tags: N-terminal GST; dsDNA, one strand shown
T1 sequence: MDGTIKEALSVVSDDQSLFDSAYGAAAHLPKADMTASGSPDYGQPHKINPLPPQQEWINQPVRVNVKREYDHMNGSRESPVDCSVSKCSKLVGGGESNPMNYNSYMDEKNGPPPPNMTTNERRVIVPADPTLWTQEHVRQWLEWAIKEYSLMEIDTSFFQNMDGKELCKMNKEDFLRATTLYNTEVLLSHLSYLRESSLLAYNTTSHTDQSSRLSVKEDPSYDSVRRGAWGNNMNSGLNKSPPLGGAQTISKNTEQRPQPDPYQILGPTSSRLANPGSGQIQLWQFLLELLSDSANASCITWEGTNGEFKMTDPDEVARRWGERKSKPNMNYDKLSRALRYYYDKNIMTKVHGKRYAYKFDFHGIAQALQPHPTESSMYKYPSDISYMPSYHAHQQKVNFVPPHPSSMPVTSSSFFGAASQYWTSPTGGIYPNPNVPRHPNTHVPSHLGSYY
Procedure, shortened: as §1

GABPA = target: T2, GABPA (Homo sapiens, UniProt Q06546 1-454); settings: protein: recombinant; tags: N-terminal GST; dsDNA, one strand shown
T2 sequence: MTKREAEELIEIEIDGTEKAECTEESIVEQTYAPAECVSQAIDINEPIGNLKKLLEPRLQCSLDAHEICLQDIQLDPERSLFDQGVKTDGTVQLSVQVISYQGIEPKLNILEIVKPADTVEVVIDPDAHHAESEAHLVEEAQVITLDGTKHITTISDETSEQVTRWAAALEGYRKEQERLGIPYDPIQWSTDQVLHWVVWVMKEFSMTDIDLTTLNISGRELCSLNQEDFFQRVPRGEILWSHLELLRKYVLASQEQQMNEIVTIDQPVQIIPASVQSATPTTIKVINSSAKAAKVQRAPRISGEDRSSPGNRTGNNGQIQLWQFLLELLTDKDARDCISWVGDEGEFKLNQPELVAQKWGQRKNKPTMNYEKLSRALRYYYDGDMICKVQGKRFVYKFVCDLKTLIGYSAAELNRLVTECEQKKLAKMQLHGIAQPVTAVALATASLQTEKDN
Procedure, shortened: as §1

ERG = target: T3, ERG (Homo sapiens, UniProt P11308 1-479); settings: protein: recombinant; tags: N-terminal GST; dsDNA, one strand shown
T3 sequence: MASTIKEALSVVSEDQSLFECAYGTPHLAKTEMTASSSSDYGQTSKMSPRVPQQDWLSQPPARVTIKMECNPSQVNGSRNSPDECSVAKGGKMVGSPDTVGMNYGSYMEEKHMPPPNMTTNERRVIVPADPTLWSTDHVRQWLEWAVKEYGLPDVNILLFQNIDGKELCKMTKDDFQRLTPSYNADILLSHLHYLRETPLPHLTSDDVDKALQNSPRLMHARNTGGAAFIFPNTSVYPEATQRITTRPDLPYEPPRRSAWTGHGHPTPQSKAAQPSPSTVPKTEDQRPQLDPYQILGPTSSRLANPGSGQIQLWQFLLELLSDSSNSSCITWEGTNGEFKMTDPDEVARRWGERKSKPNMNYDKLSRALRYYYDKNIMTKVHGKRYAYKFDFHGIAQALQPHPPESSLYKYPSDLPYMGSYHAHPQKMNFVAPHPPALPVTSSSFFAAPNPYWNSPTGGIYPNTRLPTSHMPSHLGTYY
Procedure, shortened: as §1

ELF1 = ELF1 (Homo sapiens, UniProt P32519 1-619); settings: protein: recombinant; tags: N-terminal GST; dsDNA, one strand shown
Procedure, shortened: as §1

EHF = target: T4, EHF (Homo sapiens, UniProt Q9NZC4 1-300); settings: protein: recombinant; tags: N-terminal GST; dsDNA, one strand shown
T4 sequence: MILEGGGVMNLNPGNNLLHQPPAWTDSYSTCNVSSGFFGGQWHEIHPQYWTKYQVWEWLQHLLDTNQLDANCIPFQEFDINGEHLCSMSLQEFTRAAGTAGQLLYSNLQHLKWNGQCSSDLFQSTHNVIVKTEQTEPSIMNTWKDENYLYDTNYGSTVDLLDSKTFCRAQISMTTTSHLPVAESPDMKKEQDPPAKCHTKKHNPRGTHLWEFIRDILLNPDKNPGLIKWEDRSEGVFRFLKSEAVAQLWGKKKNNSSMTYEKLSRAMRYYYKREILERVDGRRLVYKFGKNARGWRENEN
Procedure, shortened: as §1

SPI1 = SPI1 (Homo sapiens, UniProt P17947 1-270); settings: protein: recombinant; tags: N-terminal GST; dsDNA, one strand shown
Procedure, shortened: as §1

SPIB = SPIB (Homo sapiens, UniProt Q01892 1-262); settings: protein: recombinant; tags: N-terminal GST; dsDNA, one strand shown
Procedure, shortened: as §1

ELK3 = target: T5, ELK3 (Homo sapiens, UniProt P41970 1-407); settings: protein: recombinant; tags: N-terminal GST; dsDNA, one strand shown
T5 sequence: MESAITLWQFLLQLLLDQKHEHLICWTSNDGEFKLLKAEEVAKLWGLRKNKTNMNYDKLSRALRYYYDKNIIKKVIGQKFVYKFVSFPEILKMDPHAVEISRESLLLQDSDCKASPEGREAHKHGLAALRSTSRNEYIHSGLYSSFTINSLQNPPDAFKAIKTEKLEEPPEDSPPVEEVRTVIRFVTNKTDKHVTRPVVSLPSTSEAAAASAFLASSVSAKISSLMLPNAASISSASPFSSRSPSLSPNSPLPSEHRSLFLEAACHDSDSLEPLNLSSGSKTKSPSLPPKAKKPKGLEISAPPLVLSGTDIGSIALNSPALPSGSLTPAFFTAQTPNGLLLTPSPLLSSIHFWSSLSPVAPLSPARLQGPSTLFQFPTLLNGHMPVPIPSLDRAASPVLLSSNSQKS
Procedure, shortened: as §1

ELK4 = target: T6, ELK4 (Homo sapiens, UniProt P28324-2 1-405); settings: protein: recombinant; tags: N-terminal GST; dsDNA, one strand shown
T6 sequence: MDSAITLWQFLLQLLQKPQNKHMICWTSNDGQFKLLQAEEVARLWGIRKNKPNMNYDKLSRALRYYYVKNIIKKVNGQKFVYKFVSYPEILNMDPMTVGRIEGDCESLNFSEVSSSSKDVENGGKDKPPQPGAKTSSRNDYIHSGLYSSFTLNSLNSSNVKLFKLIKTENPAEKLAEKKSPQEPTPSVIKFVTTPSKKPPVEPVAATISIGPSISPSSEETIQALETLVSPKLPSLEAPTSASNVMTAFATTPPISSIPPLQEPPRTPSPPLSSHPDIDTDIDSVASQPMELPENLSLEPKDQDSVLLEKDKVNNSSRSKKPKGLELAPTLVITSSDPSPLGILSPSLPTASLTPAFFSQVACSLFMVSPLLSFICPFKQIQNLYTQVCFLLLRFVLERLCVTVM
Procedure, shortened: as §1

ETV2 = target: T7, ETV2 (Homo sapiens, UniProt O00321 1-342); settings: protein: recombinant; tags: N-terminal GST; dsDNA, one strand shown
T7 sequence: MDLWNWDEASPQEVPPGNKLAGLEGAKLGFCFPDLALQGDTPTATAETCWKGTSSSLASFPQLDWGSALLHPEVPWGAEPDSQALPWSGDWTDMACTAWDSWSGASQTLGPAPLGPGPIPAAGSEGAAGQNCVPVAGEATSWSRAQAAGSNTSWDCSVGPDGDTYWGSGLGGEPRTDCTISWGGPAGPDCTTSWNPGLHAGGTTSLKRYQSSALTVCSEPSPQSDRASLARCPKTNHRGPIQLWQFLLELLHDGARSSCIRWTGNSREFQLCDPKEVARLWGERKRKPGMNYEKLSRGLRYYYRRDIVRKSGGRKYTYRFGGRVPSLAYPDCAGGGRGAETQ
Procedure, shortened: as §1

ETV1 = ETV1 (Homo sapiens, UniProt P50549 1-477); settings: protein: recombinant; tags: N-terminal GST; dsDNA, one strand shown
Procedure, shortened: as §1

ERF = target: T8, ERF (Homo sapiens, UniProt P50548 1-548); settings: protein: recombinant; tags: N-terminal GST; dsDNA, one strand shown
T8 sequence: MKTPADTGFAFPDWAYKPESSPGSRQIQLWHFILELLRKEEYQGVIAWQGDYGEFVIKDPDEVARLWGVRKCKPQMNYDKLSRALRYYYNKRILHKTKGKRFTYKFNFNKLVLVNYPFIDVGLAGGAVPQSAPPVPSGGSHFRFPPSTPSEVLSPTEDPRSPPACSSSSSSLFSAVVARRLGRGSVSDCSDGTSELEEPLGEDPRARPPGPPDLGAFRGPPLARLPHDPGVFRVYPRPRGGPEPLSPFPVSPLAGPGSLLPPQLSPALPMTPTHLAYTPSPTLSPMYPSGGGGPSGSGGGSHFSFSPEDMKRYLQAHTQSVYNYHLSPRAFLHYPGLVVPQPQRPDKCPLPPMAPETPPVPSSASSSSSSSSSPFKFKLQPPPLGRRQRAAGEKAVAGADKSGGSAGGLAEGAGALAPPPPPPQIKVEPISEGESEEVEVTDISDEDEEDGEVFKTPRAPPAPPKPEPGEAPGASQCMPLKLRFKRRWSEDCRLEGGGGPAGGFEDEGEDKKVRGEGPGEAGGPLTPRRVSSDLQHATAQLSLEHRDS
Procedure, shortened: as §1

ETV3L = target: T9, ETV3L (Homo sapiens, UniProt Q6ZN32 1-361); settings: protein: recombinant; tags: N-terminal GST; dsDNA, one strand shown
T9 sequence: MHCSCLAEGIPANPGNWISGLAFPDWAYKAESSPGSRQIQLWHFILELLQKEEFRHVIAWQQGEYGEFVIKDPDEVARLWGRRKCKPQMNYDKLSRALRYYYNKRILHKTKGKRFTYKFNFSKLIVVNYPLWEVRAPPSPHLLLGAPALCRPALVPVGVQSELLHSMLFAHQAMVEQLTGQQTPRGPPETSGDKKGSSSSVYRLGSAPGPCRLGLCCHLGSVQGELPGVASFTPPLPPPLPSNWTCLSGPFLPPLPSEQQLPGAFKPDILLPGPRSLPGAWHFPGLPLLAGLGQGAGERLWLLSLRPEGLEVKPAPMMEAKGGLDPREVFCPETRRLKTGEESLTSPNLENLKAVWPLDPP
Procedure, shortened: as §1

ETV3 = target: T10, ETV3 (Homo sapiens, UniProt P41162-2 1-143); settings: protein: recombinant; tags: N-terminal GST; dsDNA, one strand shown
T10 sequence: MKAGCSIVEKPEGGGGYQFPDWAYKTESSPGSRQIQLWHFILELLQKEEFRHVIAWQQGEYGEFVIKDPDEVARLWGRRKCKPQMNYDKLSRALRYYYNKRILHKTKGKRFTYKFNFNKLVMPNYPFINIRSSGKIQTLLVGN
Procedure, shortened: as §1

ETV6 = ETV6 (Homo sapiens, UniProt P41212 1-452); settings: protein: recombinant; tags: N-terminal GST; dsDNA, one strand shown
Procedure, shortened: as §1

Chain of ELF1 (P32519 whole entry): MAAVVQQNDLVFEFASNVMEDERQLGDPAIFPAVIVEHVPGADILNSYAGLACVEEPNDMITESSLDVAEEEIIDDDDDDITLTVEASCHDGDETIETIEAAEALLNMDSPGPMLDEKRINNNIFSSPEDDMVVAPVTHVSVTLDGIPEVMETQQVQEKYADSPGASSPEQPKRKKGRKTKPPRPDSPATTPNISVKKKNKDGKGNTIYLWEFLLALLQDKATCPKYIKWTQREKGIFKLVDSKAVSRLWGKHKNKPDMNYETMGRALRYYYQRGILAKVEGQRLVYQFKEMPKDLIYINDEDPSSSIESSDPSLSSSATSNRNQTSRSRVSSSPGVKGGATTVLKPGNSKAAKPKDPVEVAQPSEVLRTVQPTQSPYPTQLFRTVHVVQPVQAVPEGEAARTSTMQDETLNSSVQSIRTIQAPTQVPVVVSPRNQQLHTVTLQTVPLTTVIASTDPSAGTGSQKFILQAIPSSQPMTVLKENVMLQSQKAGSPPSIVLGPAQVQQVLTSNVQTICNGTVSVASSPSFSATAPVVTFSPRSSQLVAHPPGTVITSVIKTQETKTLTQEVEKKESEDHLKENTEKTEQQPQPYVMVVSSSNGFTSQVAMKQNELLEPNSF
Chain of HSF1 (Q00613 whole entry, the tested form may be a part): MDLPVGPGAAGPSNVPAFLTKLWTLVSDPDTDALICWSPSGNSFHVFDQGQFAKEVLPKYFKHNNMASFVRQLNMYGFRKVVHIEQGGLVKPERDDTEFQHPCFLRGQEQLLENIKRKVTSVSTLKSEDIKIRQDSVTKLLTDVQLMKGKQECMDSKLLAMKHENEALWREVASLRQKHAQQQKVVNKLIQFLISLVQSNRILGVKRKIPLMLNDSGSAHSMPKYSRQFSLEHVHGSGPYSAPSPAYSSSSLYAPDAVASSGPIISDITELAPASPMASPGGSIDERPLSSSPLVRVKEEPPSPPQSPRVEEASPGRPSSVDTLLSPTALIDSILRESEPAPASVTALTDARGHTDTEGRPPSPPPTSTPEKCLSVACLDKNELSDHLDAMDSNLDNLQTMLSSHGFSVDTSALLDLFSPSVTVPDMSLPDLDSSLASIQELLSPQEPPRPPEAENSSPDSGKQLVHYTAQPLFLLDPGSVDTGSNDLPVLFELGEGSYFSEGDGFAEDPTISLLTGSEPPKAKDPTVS
Chain of SPIB (Q01892 whole entry): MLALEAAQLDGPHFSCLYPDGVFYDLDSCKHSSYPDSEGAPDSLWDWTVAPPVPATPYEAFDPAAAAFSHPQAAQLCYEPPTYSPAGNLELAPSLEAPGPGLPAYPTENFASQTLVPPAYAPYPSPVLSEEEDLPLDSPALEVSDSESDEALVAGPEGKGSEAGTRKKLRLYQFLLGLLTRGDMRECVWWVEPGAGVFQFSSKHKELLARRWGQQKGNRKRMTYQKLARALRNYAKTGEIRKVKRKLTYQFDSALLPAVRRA
Chain of ETV6 (P41212 whole entry): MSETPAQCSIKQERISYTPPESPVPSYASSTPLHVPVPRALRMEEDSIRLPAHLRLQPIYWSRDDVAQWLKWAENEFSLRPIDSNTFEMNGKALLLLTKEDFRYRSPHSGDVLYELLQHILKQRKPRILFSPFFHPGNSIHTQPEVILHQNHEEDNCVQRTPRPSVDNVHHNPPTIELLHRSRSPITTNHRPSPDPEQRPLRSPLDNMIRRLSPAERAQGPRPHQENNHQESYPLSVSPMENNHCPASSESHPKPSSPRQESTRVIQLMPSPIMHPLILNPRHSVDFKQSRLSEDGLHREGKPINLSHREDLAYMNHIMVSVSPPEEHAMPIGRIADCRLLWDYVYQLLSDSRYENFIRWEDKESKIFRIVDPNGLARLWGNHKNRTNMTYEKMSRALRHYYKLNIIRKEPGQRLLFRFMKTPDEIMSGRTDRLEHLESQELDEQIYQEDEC
Chain of ETV1 (P50549 whole entry): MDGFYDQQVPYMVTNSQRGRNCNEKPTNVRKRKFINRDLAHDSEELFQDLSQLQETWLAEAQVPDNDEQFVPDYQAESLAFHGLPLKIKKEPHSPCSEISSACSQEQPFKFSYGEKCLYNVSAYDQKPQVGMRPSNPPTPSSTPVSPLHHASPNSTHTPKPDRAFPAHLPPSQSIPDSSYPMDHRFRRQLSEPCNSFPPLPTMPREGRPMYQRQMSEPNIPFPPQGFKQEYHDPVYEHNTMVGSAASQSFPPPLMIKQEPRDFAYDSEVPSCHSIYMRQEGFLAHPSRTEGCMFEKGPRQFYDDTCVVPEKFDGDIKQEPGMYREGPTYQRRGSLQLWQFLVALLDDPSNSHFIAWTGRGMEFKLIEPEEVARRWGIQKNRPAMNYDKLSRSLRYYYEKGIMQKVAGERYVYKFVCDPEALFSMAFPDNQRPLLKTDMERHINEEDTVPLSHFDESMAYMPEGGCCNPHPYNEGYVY

Sequence | binding signal (HSF1) | binding signal (FLI1) | binding signal (GABPA) | binding signal (ERG) | binding signal (ELF1) | binding signal (EHF) | binding signal (SPI1) | binding signal (SPIB) | binding signal (ELK3) | binding signal (ELK4) | binding signal (ETV2) | binding signal (ETV1) | binding signal (ERF) | binding signal (ETV3L) | binding signal (ETV3) | binding signal (ETV6)
AGGTTC | 1.18 fold enrichment (6-mer frequency, TF over GST control) | – | – | – | – | – | – | – | – | – | – | – | – | – | – | –
CCTGGC | – | 1.03 fold enrichment (6-mer frequency, TF over GST control) | 1.1 fold enrichment (6-mer frequency, TF over GST control) | 1.15 fold enrichment (6-mer frequency, TF over GST control) | 1.07 fold enrichment (6-mer frequency, TF over GST control) | 1.04 fold enrichment (6-mer frequency, TF over GST control) | 1.05 fold enrichment (6-mer frequency, TF over GST control) | 1.03 fold enrichment (6-mer frequency, TF over GST control) | 1.06 fold enrichment (6-mer frequency, TF over GST control) | 1.13 fold enrichment (6-mer frequency, TF over GST control) | 1.27 fold enrichment (6-mer frequency, TF over GST control) | 1.04 fold enrichment (6-mer frequency, TF over GST control) | 1.03 fold enrichment (6-mer frequency, TF over GST control) | 1.08 fold enrichment (6-mer frequency, TF over GST control) | 1.01 fold enrichment (6-mer frequency, TF over GST control) | 1.08 fold enrichment (6-mer frequency, TF over GST control)
